# Laboratory results as given in PubChem BioAssay AID1159606 (Sanford-Burnham Center for Chemical Genomics, 2016).
# Out of some 360,000 compounds screened, about 7,300 (2%) were called active. No stated cut-off is given here; in the data, active means inhibition above about 50%; inactive means the rest. The sample as a whole holds a higher share of actives than the screen did.
# Assay: blockers of TWEAK-induced Fn14 reporter activity – luciferase reporter cells, uHTS, primary screen (AID 1159606)
# Settings: TWEAK-stimulated Fn14 reporter cells, luciferase luminescence, 8 h; at 10 µM; hits give high values
row,Compound,inhibition
1,N#Cc1ccccc1Sc1ccccc1C(=O)OCC(=O)NC1CCCCC1,1.09% (inactive)
2,C=CCN(C(=O)Nc1ccc2c(c1)nc(C)n2C)c1ccccc1,-7.06% (inactive)
3,CCNC(=S)Nc1ccc2c(c1)c(=O)n(C)n2Cc1ccc(Cl)cc1,10.2% (inactive)
4,O=C(Nc1ccc2ccccc2c1)Nc1ccc2snnc2c1,74.8% (active)
5,O=c1c2ccccc2ncn1/N=C/c1ccccc1,62.7% (active)
6,CCC(=O)Nc1nnc(S(=O)(=O)N2CCCc3ccccc32)s1,-3.9% (inactive)
7,CC(C)c1ccc2c(c1)c(SC(C)(C)C)c(CC(C)(C)C(=O)O)n2Cc1ccc(Cl)cc1,79.3% (active)
8,COc1ccc(-c2ccc(CN3C(CC(C)C)C(=O)N(Cc4cn(CC5CCCCC5)nn4)CCS3(=O)=O)cc2)cc1 (stereo unspecified),24.8% (inactive)
9,Cc1cc(C(=O)COC(=O)C2CC2)c(C)n1-c1ccc(F)cc1,95.2% (active)
10,CCOc1ccc(-n2c(SC(C)C(=O)OC)nc3c(c2=O)SCC3)cc1 (stereo unspecified),1.38% (inactive)
11,C=CCc1cc(S(=O)(=O)c2ccc(O)c(CC=C)c2)ccc1O,30.9% (inactive)
12,COC(=O)Nc1ncc(CN2CCCCC2)s1,1.88% (inactive)
13,Fc1ccc(/C=N/n2c(COc3ccccc3)n[nH]c2=S)cc1,-16.7% (inactive)
14,O=C(O)c1ccc(/C=C2\SC(=S)N(NC(=O)c3ccc(Br)cc3)C2=O)cc1,2.06% (inactive)
15,Cc1noc(C)c1C(=O)N(CC(=O)NC1CCCC1)Cc1ccccc1F,-13.7% (inactive)
16,CC(C)C1Cc2[nH][nH]c(=O)c2C(c2ccc(Cl)cc2)O1 (stereo unspecified),-23.3% (inactive)
17,CNC(=S)N/N=C/c1ccc(N2CCOCC2)s1,7.48% (inactive)
18,CCOC(=O)c1cc(-c2sc(NC(=O)c3ccccc3)nc2C)n(CCO)n1,-0.09% (inactive)
19,C=C(C)C(=O)O[C@H]1C/C(C)=C\C(=O)/C=C(\C)[C@H](O)[C@@H]2OC(=O)C(=C)[C@@H]21,68.2% (active)
20,CC1=NN(c2cccc(Cl)c2)C(=O)C12CC(C)=C(C)CS2 (stereo unspecified),-6.06% (inactive)
21,CCCc1cc(C(=O)Nc2ccc(Cl)cn2)cs1,58.8% (active)
22,C=CCn1c(CNS(=O)(=O)c2ccc(Br)cc2)nnc1SC,8.19% (inactive)
23,CS(=O)(=O)N(Cc1ccccc1)c1ccc(C(=O)NN=C2CCCCCC2)cc1,-6.55% (inactive)

row,Compound,inhibition
1,O=C(CNC(=O)C(c1ccccc1)c1ccccc1)N/N=C\c1ccc2c(c1)OCO2,-46.1% (inactive)
2,COc1ccccc1Cc1c(-c2ccc(Cl)cc2)nc2c3ccccc3ccn12,-9.82% (inactive)
3,O=C1/C(=C\c2ccc([N+](=O)[O-])cc2)CS(=O)(=O)C/C1=C/c1ccc([N+](=O)[O-])cc1,103% (active)
4,CCCCNC(=O)Cn1nc(C)c(S(=O)(=O)N2CCOCC2)c1C,10.8% (inactive)
5,CCCCCCN1CCN(C2CN(Cc3cn(CCCCCC)nn3)S(=O)(=O)C2)CC1 (stereo unspecified),6.81% (inactive)
6,COc1cccc2cc(C(=O)N3CCN(C(=O)c4ccccc4)CC3)c(=O)oc12,11.9% (inactive)
7,O=C(c1ccc(F)cc1)N1CCC(n2nnc3ccccc32)CC1,-5.58% (inactive)
8,Cc1ccc(NS(=O)(=O)c2cc3c(cc2C)NC(=O)CO3)cc1,8.45% (inactive)
9,OCCC1CN(Cc2cccc(O)c2)CCN1CCc1ccccc1 (stereo unspecified),15.9% (inactive)
10,CC(C)C(C(=O)NC1CCCCC1)N(CC1CCCO1)C(=O)CNS(=O)(=O)c1ccc(F)cc1 (stereo unspecified),8.87% (inactive)
11,Cc1ccc(S(=O)(=O)N2CCN(C(=O)c3ccccc3-c3nc4ccccc4s3)CC2)c(C)c1,-40.8% (inactive)
12,CN(C)S(=O)(=O)c1ccc(Oc2ccc(S(=O)(=O)N(C)C)cc2)cc1,6.23% (inactive)
13,COC(=O)c1ccccc1Oc1c(F)c(F)nc(N2CCOCC2)c1F,-14.1% (inactive)
14,CNS(=O)(=O)c1ccc(NC(=O)C2CC(=O)N(c3ccc(Cl)cc3)C2)cc1 (stereo unspecified),14.4% (inactive)
15,C(=N\Nc1ccc2ccccc2n1)/c1ccc2c(c1)OCO2,86.3% (active)
16,C#Cc1cc(N2CCN(C(=O)c3ccoc3)CC2)n2nc(-c3cccc(Cl)c3)cc2n1,-13.9% (inactive)
17,CS/C(=C\C(=O)c1ccco1)Nc1ccccc1Cl,-3.35% (inactive)
18,CCN(CC)C(=O)CCC(=O)Nc1ccc(C(=O)OC)cc1,0.79% (inactive)
19,O=C(CSc1nc2ccccc2c(=O)n1Cc1ccc(F)cc1)NCC1CCCO1 (stereo unspecified),-1.57% (inactive)
20,CC(C)(C)NC(=O)Cn1cnc([N+](=O)[O-])n1,18.3% (inactive)
21,COc1ccc(-c2csc(NC3OC(=O)c4ccccc43)n2)cc1 (stereo unspecified),66.2% (active)
22,NC(=NC(=O)c1ccccc1)N1CCOCC1,-6.39% (inactive)
23,CN(C)Cc1ccc(F)cc1Sc1cc(Cl)ccc1Cl,5.28% (inactive)

row,Compound,inhibition
1,CCOC(=O)/C=C/CN(C(=O)OC(C)(C)C)S(=O)(=O)N1CC=CC1,8.4% (inactive)
2,CCOc1ccc2nc(NC(=O)c3cc([N+](=O)[O-])ccc3N3CCOCC3)sc2c1,58.5% (active)
3,Cc1noc(C)c1CSCC(=O)Nc1nc2ccc(Oc3ccccc3)cc2s1,-4.3% (inactive)
4,O=C(CSc1nnnn1-c1ccc(O)cc1)c1ccc(F)cc1,-10.2% (inactive)
5,COc1ccc(CCNC(=O)c2c(C)nn(-c3ccccc3)c2Cl)cc1,-12.5% (inactive)
6,CCOC(=O)c1c(NC(=S)NC(=O)/C=C/c2cccs2)sc(C)c1C,20.2% (inactive)
7,CC(OC(=O)/C=C/c1ccccc1)C(=O)NC1CCCCC1C (stereo unspecified),-1.03% (inactive)
8,Cc1[nH]c2ccccc2c1C(=O)C(=O)NCc1nnnn1-c1cccc(F)c1,3.05% (inactive)
9,CCCOc1ccc(C(=O)C(CCC(CNCC)C(=O)c2ccc(OCCC)cc2)CNCC)cc1 (stereo unspecified),103% (active)
10,COC(=O)c1ccccc1SC1CC(=O)N(c2cccc(C)c2)C1=O (stereo unspecified),-5.63% (inactive)
11,CCN(CC)C(=O)[C@H]1C[C@H](CC(=O)NCC23CC4CC(CC(C4)C2)C3)C(=O)N2CCc3c([nH]c4cc(CCC(=O)N(C)C)ccc34)[C@]12C,6.21% (inactive)
12,CCn1c(/C=C/c2ccc([N+](=O)[O-])o2)nc2ccccc2c1=O,63.4% (active)
13,CCN(CCCNC(=O)CCn1c(=O)[nH]c2ccsc2c1=O)c1ccccc1,-1.46% (inactive)
14,CC(C)c1ccc(/C=C2\NC(=O)NC2=O)cc1,18.4% (inactive)
15,Cc1ccccc1OCC(=O)Nc1ccc(N2CCN(C(=O)C(C)C)CC2)c(Cl)c1,70.6% (active)
16,O=C(CSC(=S)N1CCOCC1)c1ccccc1,71.9% (active)
17,Cc1cc(C)c(S(=O)(=O)NN=C2c3ccccc3[C@H]3Cc4csc[n+]4[C@@H]23)c(C)c1,13.8% (inactive)
18,Cn1c(N)c(C(=O)COC(=O)/C=C/c2ccc(OC(F)F)cc2)c(=O)n(C)c1=O,-0.1% (inactive)
19,CCOc1ncccc1C(=O)Nc1ccc2c(c1)OCCO2,68.7% (active)
20,COc1ccc(C(=O)OCC(=O)Nc2cccc(C(C)=O)c2)cc1OC,11.4% (inactive)
21,O=C(Nc1ccc2c(c1)OCO2)C1CC1(Cl)Cl (stereo unspecified),-7.08% (inactive)
22,CC1Cc2[nH][nH]c(=O)c2C(C2CC2)O1 (stereo unspecified),4.07% (inactive)
23,O=c1oc(/C=C/c2ccccc2)nc2ccccc12,55.3% (active)

row,Compound,inhibition
1,Cc1nc2ccc(NC(=O)N3CCC(c4ccccc4)C3)cc2nc1C (stereo unspecified),0.79% (inactive)
2,COc1ccc(NC(=O)C2C3CCC(O3)C2C(=O)O)cc1OC (stereo unspecified),2.27% (inactive)
3,Clc1ccc(-c2cccc3nccn23)cc1,-3.21% (inactive)
4,COc1cc(C(=O)Nn2c(O)c(C3=c4ccccc4=NC3=O)sc2=S)ccc1O,4.56% (inactive)
5,O=S1(=O)CC(N2CCN(CCO)CC2)CN1Cc1cn(Cc2cccc(Cl)c2)nn1 (stereo unspecified),13.2% (inactive)
6,Cc1ccc(S(=O)(=O)N(CC(=O)N/N=C/c2ccc(F)cc2)c2cccc3cccnc23)cc1,-1.02% (inactive)
7,Cc1nc(Nc2ccccc2F)c2nnn(Cc3ccccc3Cl)c2n1,20% (inactive)
8,COc1cccc(CNc2nc(NCc3cccs3)nc3ccsc23)c1,-13.7% (inactive)
9,CCNC(=S)NNC(=O)c1ccc2ncccc2c1,1.76% (inactive)
10,COc1cccc(-c2cc3nc(NCCOc4ccccc4Cl)n(C)c(=O)c3s2)c1,15.1% (inactive)
11,O=C(Cc1ccccc1)Nc1ccc(NC(=O)c2cccnc2)cc1,2.31% (inactive)
12,O=S1(=O)CC(N2CCN(Cc3ccccc3F)CC2)CN1Cc1cn(Cc2ccccc2)nn1 (stereo unspecified),5.09% (inactive)
13,CCCc1nn(C)c2c(=O)[nH]c(-c3cc(S(N)(=O)=O)ccc3OCC)nc12,-1.76% (inactive)
14,CC1CC(=O)Nc2ccccc2N1C(=O)COc1ccc2cc(Br)ccc2c1 (stereo unspecified),-17.9% (inactive)
15,Cc1noc(/C=C/c2ccco2)c1S(=O)(=O)N1CCC(C(=O)N2CCc3ccccc32)CC1,6.06% (inactive)
16,Cc1ccc(N2C(=O)CN=C2Nc2nc(C)cc(C)n2)cc1,4.62% (inactive)
17,COc1ccc(N(C)C(=O)CCS(=O)(=O)c2cccc3nsnc23)cc1,36.5% (inactive)
18,Cc1oc2c(C)c3oc(=O)c(CC(=O)N[C@@H](CC(C)C)C(=O)N[C@@H](Cc4ccccc4)C(=O)O)c(C)c3cc2c1C,-9.29% (inactive)
19,CCOC(=O)[C@]12CCC=C1N(Cc1ccco1)C(=O)[C@H](CC(=O)N1CCSCC1)C2,13.3% (inactive)
20,O=C(Nc1ccc(Cl)cc1)Nc1ccc(C(=O)N2CCOCC2)cc1,79% (active)
21,CCOC(=O)c1cc(NC(=O)SCC(=O)O)c(C)nc1C,-2.03% (inactive)
22,Cc1cn(C2C=CC(CO)O2)c(=O)[nH]c1=O (stereo unspecified),-1% (inactive)
